Assay results published in PubChem BioAssay (NCI).
This is part of a sample that, as a whole, favours compounds with a hit. Of some 83,000 tested, about 20% had one in any assay.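 A percent growth of 40 corresponds to 60% growth inhibition; 0 means no net growth; -100 means all cells died. Active threshold: below 10.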 Values without a mark were called inactive. The source made the active and inactive calls.

Legend:
Assay in all cases: NCI-60 one-dose screen, 48 h (100 = growth as untreated, 0 = no growth, -100 = all killed)
Conditions in all cases: 10 µM unless noted
[1] = tested on: HCT-15 colon
[2] = tested on: HT29 colon
[3] = tested on: SNB-75 CNS
[4] = tested on: SNB-19 CNS
[5] = tested on: U251 CNS
[6] = tested on: PC-3 prostate
[7] = tested on: SK-MEL-5 melanoma
[8] = tested on: UACC-62 melanoma
[9] = tested on: LOX IMVI melanoma
[10] = tested on: SK-MEL-28 melanoma
[11] = tested on: SK-MEL-2 melanoma
[12] = tested on: EKVX NSCLC
[13] = tested on: SN12C renal
[14] = tested on: UO-31 renal
[15] = tested on: TK-10 renal
[16] = tested on: ACHN renal
[17] = tested on: CAKI-1 renal
[18] = tested on: A498 renal
[19] = tested on: CCRF-CEM leukemia
[20] = tested on: MOLT-4 leukemia

Compound | growth [1] | growth [2] | growth [3] | growth [4] | growth [5] | growth [6] | growth [7] | growth [8] | growth [9] | growth [10] | growth [11] | growth [12] | growth [13] | growth [14] | growth [15] | growth [16] | growth [17] | growth [18] | growth [19] | growth [20]
N#C/C(=C\c1ccccn1)c1nc2cc(Cl)ccc2s1 | 63.5% | 86.4% | 8.52% (active) | 85.9% | 73.8% | 44.1% | 83.7% | 68.1% | 72.7% | 101% | 95.9% | 56% | 64.7% | 44.3% | 119% | 75.8% | 66.5% | 64.6% | 63.9% | 75.6%
NNC(=O)c1ccc(-n2nc(-c3ccccc3)c3ccccc32)cc1 | 57.6% | 103% | 53.6% | 66.1% | 22.6% | 69.4% | 84.5% | 80.7% | 68.2% | 83.9% | 79.3% | 63.4% | 75.1% | 68% | 110% | 85.6% | 76.5% | 75% | 37.2% | 74.8%
COc1ccc(/C=C/C(=O)Nc2cc(/C=C\c3cc(OC)c(OC)c(OC)c3)cc(OC)c2OC)cc1OC | 25.9% | 14.6% | 34.7% | 46.2% | 41.3% | 20.7% | -59.3% (active) | 16.3% | 27.7% | 40.1% | 19.9% | 31.4% | 33% | 19.4% | 73.9% | 39.1% | 12% | -1.95% (active) | 3.79% (active) | -13.9% (active)
COc1cc2nc(-c3ccc(Cl)cc3)cc(OCCCN3CCCCC3)c2cc1OC | 17.4% | 18.1% | 18.2% | 70.5% | 48.7% | 42.9% | -18.5% (active) | -32.6% (active) | -45.2% (active) | 60% | 65.7% | 66.2% | 41.8% | 41.8% | 89.9% | 34% | 0.0525% (active) |  | 49% | 37.1%
Oc1c(Cl)cc(Cl)c(Cl)c1CNCCNCc1c(O)c(Cl)cc(Cl)c1Cl | 25.1% | 26.8% | 51.9% | 15.9% | 10.1% | 44.4% | -1.48% (active) | -13.3% (active) | 6.53% (active) | 21.4% | 18.3% | 22.4% | 36.2% | 0.579% (active) | 39.5% | 8.86% (active) | 9.72% (active) | 51.3% | 4.31% (active) | 10%
Fc1ccc(-c2cn3c(nc4ccccc43)c(-c3ccccc3)n2)cc1 | 94% | 78.4% | 68.9% | 103% | 91.5% | 85% | 88.6% | 78.9% | 106% | 185% | 109% | 108% | 89.2% | 80.4% | 113% | 92.7% | 84.9% | 111% |  | 92.4%
Cc1cnc(C(=O)Nc2nc3ccc(S(=O)(=O)Nc4ccc(C(C)(C)C)cc4)cc3[nH]2)cn1 | 18% | 12.8% | 5.59% (active) | 31.6% | 18.9% | 20.8% | 10.9% | 40.2% | 42.3% | 35.8% | 51.1% | 51% | 43.7% | 40.4% | 43.4% | 49.6% | 27.3% |  | 10.8% | 21.5%
C/C(=N\Nc1cc(C)nc2ccc(Br)cc12)c1ccc([N+](=O)[O-])cc1 | 21.7% | 37.3% | 105% | 75.7% | 20% | 74.8% | 92.3% | 89.6% | -29.9% (active) | 99.2% | 93.1% | 78.2% | 60.2% | 64.4% | 115% | 42.5% | 84.6% |  | 13.5% | 53.1%
CC1(C)CC(O)CCCCCCOc2c(CN)cccc2NC(=O)c2nc(cnc2N)-c2ccc(cc2)S1(=O)=O (stereo unspecified) | -14.4% (active) | 9.7% (active) | 53.7% | 8.06% (active) | -26.6% (active) | 22.6% | -31.7% (active) | 41.3% | 13% | 43.4% | 25.4% | 86.2% | 20.1% | 27.8% | 34.7% | 24.7% | 18.1% |  | -8.71% (active) | 2.43% (active)
C#CCNC(=O)c1cccc2c1cc(C)n2-c1nc2c(c(NCc3ccccc3)n1)CCCC2 | -60.1% (active) | 0.876% (active) | 5.33% (active) | -24.9% (active) | -71.6% (active) | -18.2% (active) | -94.3% (active) | -60.6% (active) | -86.6% (active) | -6.03% (active) | -38% (active) | -30.4% (active) | -41.3% (active) | -63.8% (active) | -15% (active) | 3.27% (active) | 3.06% (active) |  | 5.3% (active) | -8.18% (active)
O=C(CCN1CCCC1)Nc1ccc2c(Nc3ccc(F)cc3)c3ccccc3nc2c1 | -31.9% (active) | 4.15% (active) | 16.3% | 13.8% | -42.1% (active) | 8.99% (active) | 33.9% | 21.5% | -61.2% (active) | -40.8% (active) | 49% | 47.5% | 9.14% (active) | -89.1% (active) | -20.1% (active) | -13.3% (active) | -75.9% (active) |  | -17.8% (active) | -9.71% (active)
CNC(=O)c1cncc(Cn2nc(C)c(NC(=O)c3ccc(COc4ccc(C(F)(F)F)cc4C)cc3)c2C)c1 | 74.7% | 56.5% | 77.7% | 56.6% | 63.7% | 53.9% | 7.09% (active) | 64.7% | 64.3% | 81.6% | 48.8% | 46.5% | 69.1% | 58.6% | 61.9% | 62% | 60% |  | 69% | 41.7%
O=[N+]([O-])c1ccc(NC(=S)N/N=C/c2cc3ccccc3n3nnnc23)cc1 | 27.3% | 99.8% | 58.2% | 29.8% | 30.2% | 34.5% | 71% | 65.4% | 39.2% | 79% | 49.3% | 36.6% | 58.5% | -1.57% (active) | 56.8% | 29.9% | 25.4% |  | 11.3% | 20.4%
